Compound activity (PubChem)
This excerpt belongs to a sample that is enriched for hits.
Methyltransferases = Primary Screen for Target Class Profiling of Small Molecule Inhibitors of Methyltransferases; purified enzyme, MTase-Glo SAH luminescence; active compounds read low; calls only at 40 µM; hit rate 3.9% among 25,000; AID 1745853, 2022; call rule not given here
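Each enzyme was assayed with SAM and its substrate. SAH formation detected by MTase-Glo luminescence; single-point 40 uM screen[…].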
Large screens that a line does not name were inactive; ! = not active in a repeat.

O=C(Nc1ccc(OC(F)(F)F)cc1)c1sccc1NCc1ccnc2ccccc12	none
CC1CCC(NC(=O)C2(C)Cn3c(nc4ccccc43)C(=O)N2Cc2ccc(F)cc2)CC1 (stereo unspecified)	none
CCc1cccc(N2C(=O)c3c(NC(C)=O)c4cc(F)ccc4n3CC2(C)C(=O)NC2CCCC2)c1 (stereo unspecified)	none
CC(=O)Nc1c2n(c3ccc(F)cc13)CC(C)(C(=O)NC1CCCC1)N(CCc1ccccc1)C2=O (stereo unspecified)	none
CN1CCCCC1CCNC(=O)c1ccc(N2CCOCC2)nc1 (stereo unspecified)	none
CCCN1C(=O)c2cc3c(OC)ccc(OC)c3n2CC1(C)C(=O)NC1CCCCC1C (stereo unspecified)	none
COc1cc(C(=O)NC2CCN(C)CC2)ccc1Nc1ncc2c(n1)N(C1CCCC1)CC(F)(F)C(=O)N2C	Methyltransferases active
CCN(CC)CCNC(=O)CCc1nnc2n(Cc3ccc(Cl)cc3)c(=O)c3ccccc3n12	Methyltransferases active
CC(C)Cn1c(=O)c2ccc(C(=O)NC3CCCCC3)cc2n2c(SCC(=O)NC(C)C)nnc12	none
CCOc1ccccc1CN1C(=O)c2cc3occc3n2CC1(C)C(=O)NC1CCCCC1 (stereo unspecified)	none
CC(C)n1nc(-c2ccc(NC(=O)Nc3cccc(C(F)(F)F)c3)cc2)c2c(N)ncnc21	Methyltransferases active
CC1CCN(S(=O)(=O)c2ccc3c(c2)oc(=O)n3CC(=O)N2CCN(C3CCCCC3)CC2)CC1	none
O=C(NCc1ccccc1)c1ccc2c(=O)n(-c3cccc(C(F)(F)F)c3)c(=S)[nH]c2c1	none
Cc1ccc(Nc2ccn3c(=O)n(CC(=O)Nc4cc(F)cc(F)c4)nc3n2)cc1	none
CN(C)CCOC(C)(c1ccccc1)c1ccc(Cl)cc1 (stereo unspecified)	Methyltransferases active
CN(C)CCC=C1c2ccccc2CCc2ccccc21	Methyltransferases active
CC(=O)O[C@@H]1[C@@H](OC(=O)/C=C/c2ccccc2)[C@@H](OC(C)=O)[C@H](O[C@H]2[C@@H]3C=CO[C@@H](O[C@@H]4O[C@H](CO)[C@@H](O)[C@H](O)[C@H]4O)[C@@H]3[C@@]3(CO)O[C@@H]23)O[C@H]1C	none
COc1cccc(-c2ccc(C(=O)N3CCC(NC(=O)N(C)C)CC3)cc2)c1	none
CCCN1C(=O)c2c(C(=O)NCc3ccco3)ncn2CC1(C)C(=O)NCCC(C)C (stereo unspecified)	none
Cc1ccc(C)c(Cn2nc3n(CCC(C)C)c(=O)c4ccc(C(=O)NC(C)C)cc4n3c2=O)c1	none
O=C(O)COCCN1CCN(C(c2ccccc2)c2ccc(Cl)cc2)CC1 (stereo unspecified)	none
Cc1cnc(Nc2ccc(OCCN3CCCC3)cc2)nc1Nc1cccc(S(=O)(=O)NC(C)(C)C)c1	Methyltransferases active!
Clc1ccc(C(c2ccc(Cl)cc2)n2cc[n+](CC(OCc3ccc(Cl)cc3Cl)c3ccc(Cl)cc3Cl)c2)cc1 (stereo unspecified)	Methyltransferases active
CC1CCCCC1NC(=O)C1(C)Cn2c(cc3sccc32)C(=O)N1CCCc1ccccc1 (stereo unspecified)	none
Cc1ccc(N2C(=O)c3ccccc3CC2(C)C(=O)NCc2ccccc2C)cc1 (stereo unspecified)	none
O=[S+]1([O-])NC2(CCN(Cc3ccccc3C(F)(F)F)C2)CNc2ccccc21 (stereo unspecified)	none
CC1(C(=O)NC2CCCC2)Cn2c(ccc2-c2ccco2)C(=O)N1Cc1ccc(F)cc1 (stereo unspecified)	none
Cc1ccc(N2C(=O)c3cc4occc4n3CC2(C)C(=O)NC2CCCCCCC2)c(C)c1 (stereo unspecified)	none
CCOC(=O)c1cc2n(n1)CC(C)(C(=O)NC1CCC(C)CC1)N(Cc1ccc(C)cc1)C2=O (stereo unspecified)	none
COc1ccccc1N1CCN(S(=O)(=O)c2cc3c(cc2Cl)n(C)c(=O)n3C)CC1	none
CC(C)Oc1ccc(CNC(=O)c2cc3n(n2)CC(C)(C(=O)NC2CCCCC2)N(C)C3=O)cc1 (stereo unspecified)	none
COc1ccc(C(=O)Cn2nc3n(CCc4ccccc4)c(=O)c4ccccc4n3c2=O)cc1	none
CCCNC(=O)N1Cc2c(sc3c2CCCC3)-n2cccc2C1c1cccc(C)c1 (stereo unspecified)	none
CCn1c(=O)n(CC)c2cc(S(=O)(=O)Nc3ccc(C)c(Cl)c3)ccc21	none
CC(=O)c1c(C)cccc1O[C@@H]1O[C@H](CO)[C@@H](O)[C@H](O)[C@H]1O	Methyltransferases active
Nc1ncnc2c1c(-c1cnc3[nH]ccc3c1)nn2C1CCCC1	Methyltransferases active
CCC(O)C1CCN(C(=O)c2cnn3cc(CN(CC)CC)cnc23)CC1 (stereo unspecified)	none
c1ccc2c(c1)OCC(CCn1ccnc1-c1cc3n(n1)CCNC3)O2 (stereo unspecified)	none
COc1ccc(Cn2c(=O)c3ccccc3n3c(-c4ccc(O)cc4)nnc23)cc1	none
NC(=O)c1cccc2[nH]c(-c3ccc(C4CCCN4)cc3F)nc12 (stereo unspecified)	Methyltransferases active
CCc1cc2c(cc3n2CC(C)(C(=O)NC2CCCCCC2)N(Cc2ccc(OC)cc2)C3=O)s1 (stereo unspecified)	none
CC1(C(=O)NC2CCCCCCC2)Cn2c(cc3occc32)C(=O)N1Cc1ccccc1F (stereo unspecified)	none
C=C1C(=O)OC2C1CCC1(C)C(O)CC=C(C)C21 (stereo unspecified)	Methyltransferases active
COc1ccc2cc3n(c2c1)CC(C)(C(=O)NC1CCCCC1)N(CCCN1CCOCC1)C3=O (stereo unspecified)	none
CCCN1C(=O)c2ccc(-c3ccco3)n2CC1(C)C(=O)NCc1ccc(Cl)cc1 (stereo unspecified)	none
CCc1cc2c(cc3n2CC(C)(C(=O)NC2CCCCCC2)N(CCC(C)C)C3=O)s1 (stereo unspecified)	none
COc1cccc(CCC(=O)N2CCC(OCC3CC3)C2)c1 (stereo unspecified)	none
NC(=O)CN1C(=O)[C@@H]2CN(C(=O)c3cccs3)CCN2C1=O	none
CCN(CCCNC(=O)CCc1nnc2n(Cc3ccccc3)c(=O)c3ccccc3n12)c1ccccc1	none
Cc1cccc(Cn2nc3n(Cc4ccccc4)c(=O)c4ccc(C(=O)NC(C)C)cc4n3c2=O)c1	none
CCCN1C(=O)c2c(C(=O)NCc3ccccc3Cl)ncn2CC1(C)C(=O)NCc1ccc(OC)cc1 (stereo unspecified)	none
NC(=O)c1cnc(-c2ccc(C3(N)CCC3)cc2)c(-c2ccccc2)c1	Methyltransferases active
CCOC(=O)N1CCC(CN(Cc2ccc(Cl)cc2)Cc2ccc([N+](=O)[O-])s2)C1 (stereo unspecified)	Methyltransferases active
CN1CCc2cc(Cl)c(O)cc2[C@@H](c2ccccc2)C1	none
CN1CCN(CCCN2c3ccccc3Sc3ccc(Cl)cc32)CC1	none
CCOC(=O)CC1(NC(=O)N2Cc3c(sc4c3CCCC4)-n3cccc3C2CC)CCCCC1 (stereo unspecified)	none
CN1C(=O)CCCCC1C(=O)NCCN1CCCCC1 (stereo unspecified)	none
COc1cccc(C2c3cccn3-c3sc4c(c3CN2C(=O)Nc2ccccc2Br)CCCC4)c1 (stereo unspecified)	none
COc1cccc(C(=O)Cn2nc3n(C(C)C)c(=O)c4ccc(C(=O)NC5CCCC5)cc4n3c2=O)c1	none
Cc1cc(Nc2ccc(NC(=O)c3ccc(Nc4ccnc5ccccc45)cc3)cc2)nc(N)n1	Methyltransferases active
CCc1cc2c(cc3n2CC(C)(C(=O)NC2CCC(C)CC2)N(C2CCCC2)C3=O)s1 (stereo unspecified)	none
COc1ccc(NC(=O)c2ccc3c(c2)N(C(=O)c2ccc(OC)cc2)CC3)cc1	none
COC(=O)c1cc2n(n1)CC(C)(C(=O)NC1CCCCC1)N(Cc1cccc(OC)c1)C2=O (stereo unspecified)	none
C=C1C(=O)O[C@@H]2[C@H]3C(C)=CC(=O)C3=C(C)CC[C@@H]12	none
CC1(C(=O)NC2CCCCCCC2)Cn2c(ccc2-c2ccccc2)C(=O)N1Cc1ccccc1F (stereo unspecified)	none
COC(=O)C1=COC(OC2OC(CO)C(O)C(O)C2O)C2C1CC(OC(=O)C(O)CC(=O)O)C2C (stereo unspecified)	Methyltransferases active
